Records with an inconclusive call do not appear. Where a call stands in place of a potency, no number is given. Active and inactive are the calls of the source. Calls follow the shape of the dose curve; as a rule, active = well fitted inhibition curve with a large enough effect; inconclusive = small, poorly fitted or top-dose-only effect; inactive = flat fitted curve, though single readings scatter.
Potency is read from the fitted curve at half-maximal effect.

Sequence of Luciferin 4-monooxygenase (Photinus pyralis) (P08659 whole entry, looked up): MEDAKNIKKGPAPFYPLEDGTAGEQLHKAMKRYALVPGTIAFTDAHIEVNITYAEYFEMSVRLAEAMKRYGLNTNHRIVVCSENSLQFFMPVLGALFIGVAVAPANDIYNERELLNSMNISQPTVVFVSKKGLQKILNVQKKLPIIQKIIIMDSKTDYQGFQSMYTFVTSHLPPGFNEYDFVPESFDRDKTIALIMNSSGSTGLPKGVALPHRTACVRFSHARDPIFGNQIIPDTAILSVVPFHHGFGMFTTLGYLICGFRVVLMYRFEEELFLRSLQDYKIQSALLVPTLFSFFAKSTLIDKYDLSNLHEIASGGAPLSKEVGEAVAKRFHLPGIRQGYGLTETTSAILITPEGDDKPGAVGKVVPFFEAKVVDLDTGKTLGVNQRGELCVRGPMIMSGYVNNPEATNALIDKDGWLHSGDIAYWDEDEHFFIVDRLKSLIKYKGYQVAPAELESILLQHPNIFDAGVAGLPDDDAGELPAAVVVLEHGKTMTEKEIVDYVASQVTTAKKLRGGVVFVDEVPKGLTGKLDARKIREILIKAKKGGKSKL

This experiment deals with Luciferin 4-monooxygenase (Photinus pyralis) (UniProt P08659). Put plainly: Biochemical firefly luciferase enzyme assay for NPC (AID 624030). Also: nearly all actives have a fitted effect of over 70% in size. Particulars: purified P. pyralis luciferase, luminescence, 5 min; series mostly up to 58.6 µM. A digest of the protocol:
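Direct inhibition of firefly luciferase enzyme (10 nM final, 50 mM Tris Acetate) assessed by luminescence within 5 minutes. Percent activity scaled between DMSO and PTC124 positive control, with concentration-effect curves classified by fit quality and response.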
Turning to `CC(C)(C)NC[C@H](O)c1ccc(O)cc1Cl`, the Potency result is “inactive”.

In the case of `CC(C)NCC(O)c1ccc([N+](=O)[O-])cc1` (stereo not given), the Potency result is “inactive”.

As to `CCC1(CCC(C)C)C(=O)NC(=O)NC1=O`, the Potency entry was “inactive”.

With `Nc1ccc(Cl)cc1N`, the Potency was 3.32 µM (active).

As for `COCCOCCO`, the Potency entry is “inactive”.

In the case of `C[C@]12CC[C@@H]3[C@@H](CCC4=CC(=O)CC[C@@H]43)[C@@H]1CC[C@@H]2OC(=O)CCc1ccccc1`, the Potency result is “inactive”.

`O=C(O)COc1nc(Cl)c(Cl)cc1Cl`: the Potency entry was “inactive”.

`Nc1ccc(Cl)cc1`: the Potency entry is “inactive”.

`c1cc2ccc3cccc4ccc(c1)c2c34`: the Potency result is “inactive”.

As for `CC(O)CN1CCN(CC(=O)[O-])CCN(CC(=O)[O-])CCN(CC(=O)[O-])CC1.[Gd+3]` (stereo not given), the Potency result was “inactive”.

For the compound `C[N+](C)(C)CC(=O)O`, the Potency result was “inactive”.

`C[C@@H]1[C@H](O)[C@@H](C)C=CC=CCCC=CC=CC=CC=C[C@H](O[C@H]2O[C@@H](C)[C@H](O)[C@@H](N)[C@@H]2O)CC2O[C@](O)(C[C@@H](O)[C@H](O)CC[C@@H](O)C[C@@H](O)C[C@@H](O)CC(=O)O[C@H]1C)C[C@H](O)[C@H]2C(=O)O`: the Potency entry was “inactive”.

`[Cl][In]([Cl])[Cl]`: the Potency is 14.8 µM (active).

Turning to `O=S(=O)(c1ccc(Cl)cc1)c1ccc(Cl)cc1`, the Potency entry was “inactive”.

Consider `O=[N+]([O-])c1c2ccccc2cc2ccccc12`, for which the Potency result was “inactive”.

As to `CS(=O)(=O)c1ccc(C(=O)C2C(=O)CCCC2=O)c([N+](=O)[O-])c1`, the Potency entry is “inactive”.

On to `O=C(O)c1cc(Oc2ccc(C(F)(F)F)cc2Cl)ccc1[N+](=O)[O-]`, for which the Potency result was “inactive”.

In the case of `O=[N+]([O-])c1c(Cl)c(Cl)cc(Cl)c1Cl`, the Potency result was “inactive”.

`CCCN(CCC)c1c([N+](=O)[O-])cc(S(N)(=O)=O)cc1[N+](=O)[O-]`: the Potency result is “inactive”.

As for `CCCCOC(=O)c1ccccc1C(=O)OCc1ccccc1`, the Potency entry is “inactive”.

For the compound `CO/C=C(/C(=O)OC)c1ccccc1Oc1cc(Oc2ccccc2C#N)ncn1`, the Potency entry was “inactive”.

`CCCCC(CC)COC(=O)c1ccccc1C(=O)OCC(CC)CCCC` (stereo not given): the Potency entry was “inactive”.

Take `C=CC(=O)NCNC(=O)C=C`: the Potency entry is “inactive”.

Take `O=C(O)c1ccccc1O`: the Potency entry is “inactive”.

`COc1ccc(C(c2ccc(OC)cc2)C(Cl)(Cl)Cl)cc1`: the Potency entry was “inactive”.

In the case of `C=CCC1=C(C)C(OC(=O)C2C(C=C(C)C)C2(C)C)CC1=O` (stereo not given), the Potency result was “inactive”.

As for `CC(C)(C)C(O)C(Oc1ccc(Cl)cc1)n1cncn1` (stereo not given), the Potency entry is “inactive”.

For `ClC1=C(Cl)[C@]2(Cl)[C@@H]3[C@@H]4C[C@@H]([C@H]5O[C@@H]45)[C@@H]3[C@@]1(Cl)C2(Cl)Cl`, the Potency result was “inactive”.

On to `CC(C)Oc1cccc(NC(=O)c2ccccc2C(F)(F)F)c1`, for which the Potency entry is “inactive”.

`Nc1c(Cl)c(Cl)c(Cl)c(Cl)c1Cl`: the Potency result was “inactive”.

Values taken from PubChem BioAssay (NCATS).
